Assay outcomes (PubChem BioAssay)
Only some compounds are listed: those with a hit (about 3% of all), similar ones and a draw of the others.
PLK1 PBD inh – PLK1 (human) polo-box domain binding inhibition; P53350; Plk1 PBD binding of FITC phosphopeptide, fluorescence polarization; Potency, µM, inactives show max response, negative = inhibition, usual class: inhibitors; hit rate 2.8% among 360,000; note: series mostly up to about 57 µM; nearly all actives have a fitted effect of over 65% in size
Target sequence (P53350 whole entry, looked up, the tested form may be a part): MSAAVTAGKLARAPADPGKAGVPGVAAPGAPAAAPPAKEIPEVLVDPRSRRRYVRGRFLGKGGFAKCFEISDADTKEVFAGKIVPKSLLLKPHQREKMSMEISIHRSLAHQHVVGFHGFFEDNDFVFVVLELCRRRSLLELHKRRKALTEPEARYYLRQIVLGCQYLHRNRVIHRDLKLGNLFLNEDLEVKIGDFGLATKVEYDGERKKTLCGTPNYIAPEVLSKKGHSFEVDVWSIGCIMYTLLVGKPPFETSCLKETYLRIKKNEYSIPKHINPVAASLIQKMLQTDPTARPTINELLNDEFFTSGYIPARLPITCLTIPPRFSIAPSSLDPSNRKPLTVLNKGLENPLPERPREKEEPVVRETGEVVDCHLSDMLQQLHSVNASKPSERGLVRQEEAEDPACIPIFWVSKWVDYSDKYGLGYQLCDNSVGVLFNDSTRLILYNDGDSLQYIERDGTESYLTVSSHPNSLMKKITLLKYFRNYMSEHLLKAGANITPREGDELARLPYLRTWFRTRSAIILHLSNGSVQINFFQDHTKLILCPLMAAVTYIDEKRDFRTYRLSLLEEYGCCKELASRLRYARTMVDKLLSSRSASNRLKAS
GCN5L2 inh – blocks human GCN5L2 histone acetyltransferase; hit rate 0.21% among 390,000; GCN5L2 HAT assay, ThioGlo1 CoA-SH fluorescence; Potency, µM (highest dose often 58.9 µM), for the others: top-dose activity change, negative = inhibition, usual class: inhibitors; Q92830; AID 504327
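Compounds, pin-transferred from DMSO stocks, meet 20nM GCN5L2 for 15 min before the reaction begins with H3(1-25) peptide (75uM) and acetyl-CoA (70uM). Thiol-reactive ThioGlo1 reports CoA release over 20 min at room temperature.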
ALOX12 inh – inhibitors of human 12S-lipoxygenase ALOX12; AID 1671190; hit rate 1.1% among 580,000; P18054; purified 12hLO, xylenol orange hydroperoxide absorbance; Potency, µM (doses to about 108 µM), for inactives: at the top dose activity change, negative = inhibition, actives largely listed as inhibitors
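Hydroperoxide product was detected by ferrous iron/xylenol orange as the 573 to 405 nm absorbance ratio. Arachidonic acid at 40 uM (final) was turned over for 30 min at room temperature by 150 nM human 12hLO, pH 7.0 Hepes buffer, after 15 min compound preincubation.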
VDR inhibitor – blocks the human vitamin D receptor | VDR-SRC2-3 peptide fluorescence polarization, 2 h | Potency, µM, for the others: max response, negative = inhibition, actives largely listed as inhibitors | hit rate 0.93% among 400,000
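The screen uses fluorescence polarization to detect compounds that interfere with recruitment of the SRC2-3 coactivator peptide to VDR; plates are read after 2 h at room temperature.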
Active calls of the source: *; u = inconclusive; x = no result given; [ ] = another dose, or the depositor's remark. Calls come from the whole dose curve; as a rule, active = well fitted curve in the direction sought with a large enough effect; inconclusive = small, poorly fitted or top-dose-only effect, or another doubt; inactive = no such curve, though single readings can be large; an effect the other way counts as inactive or inconclusive. % is set by controls: 0 for no effect and ±100 for the full control effect; potency is the fitted concentration of half-maximal effect.

SMILES	PLK1 PBD inh	GCN5L2 inh	ALOX12 inh	VDR inhibitor
CC(C)c1ccc(/C=N/n2c(COc3ccccc3)n[nH]c2=S)cc1	24µM*	-14%	u	-14%
Cc1cc(C)c2nc(N3C(=O)C(O)=C(C(=O)c4ccco4)C3c3ccco3)sc2c1 (stereo unspecified)	11µM*	u	u	u
CNC(=O)c1cccc(NC(=O)Cc2nc(-c3ccccc3)oc2C)c1	x	x	-2%	x
O=C(O)c1cc(O)ccc1O	-5%	x	u	3%
OCC1CCN(c2ccccc2)C1 (stereo unspecified)	x	x	-30%	x
O=C(COc1cccnc1[N+](=O)[O-])c1ccc(Cl)s1	15µM*	u	40µM*	50µM*
COc1ccc(-c2nnc3ccc(SCc4ccco4)nn23)cc1	x	x	-30%	x
O=C(/C=C/c1ccccc1)C1=C(O)C(=O)N(CCO)C1c1ccc2c(c1)OCO2 (stereo unspecified)	-7%	-6%	7.9µM*	-4%
O=c1cc(CO)oc(C(Nc2ccccn2)c2ccc(F)cc2)c1O (stereo unspecified)	15µM*	-8%	u	28µM*
Cn1cc(S(=O)(=O)N2CCCC(C(=O)Nc3ccn(Cc4ccc(Cl)c(Cl)c4)n3)C2)cn1 (stereo unspecified)	x	x	20%	x
O=[N+]([O-])c1ccc(S(=O)(=O)N2CCSC2c2ccco2)cc1 (stereo unspecified)	12µM*	-13%	19%	79µM*
COc1cc(NC(=S)NCCC(c2ccccc2)c2ccccc2)c(OC)cc1Cl	u	-2%	40µM*	-5%
O=C(Oc1ccc(Br)cc1C(=S)N1CCOCC1)c1ccc([N+](=O)[O-])cc1[N+](=O)[O-]	6µM*	-6%	u	u
COc1ccc(C2C=C(C34CC5CC(CC(C5)C3)C4)NC(=S)N2)cc1 (stereo unspecified)	12µM*	-9%	u	u
CCOc1cc(CNCCO)ccc1OCC(=O)NC(C)(C)C	24µM*	0%	-1%	17%
CCCc1n[nH]c2c1/C(=N\OCC)CC(C)(C)C2	-3%	-2%	40µM*	-14%
Cc1cccnc1Nc1nc(-c2ccc(O)c(O)c2)cs1	u	-9%	2.8µM*	-24%
CC12CCC(C(=O)O/N=C3\CC4CCC3(C)C4(C)C)(CC1=O)C2(C)C (stereo unspecified)	x	x	5%	x
COCCN(C(=O)c1cc2c(s1)CCC(C)C2)c1c(N)n(CC(C)C)c(=O)[nH]c1=O (stereo unspecified)	x	x	-30%	x
O=C(COc1ccc2ccc(=O)oc2c1)NC(=O)NC1CCCCC1	x	x	-18%	x
COC(=O)c1ccccc1NC(=S)NC(NC(=O)c1ccccc1[N+](=O)[O-])C(Cl)(Cl)Cl (stereo unspecified)	27µM*	-8%	u	-22%
NC(=O)COC(=O)C12CC3CC(CC(O)(C3)C1)C2	u	-7%	-3%	u
C/C(=N\Nc1ccc(Cl)c(C(=O)O)c1)c1cccc2ccccc12	27µM*	-20%	-20%	u
CCn1nc(C)cc1C(=O)Sc1cccc(Br)c1	u	-7%	-164%	u
CC(=O)Nc1ccc(S(=O)(=O)NNc2ccc([N+](=O)[O-])cc2)cc1	u	-8%	u	89µM*
SMILES	PLK1 PBD inh	GCN5L2 inh	ALOX12 inh	VDR inhibitor
O=C(N/N=C/c1ccccc1F)c1csc2ccccc12	x	x	-13%	x
N#CC1=C(N)OC2=C(C(=O)CC(c3ccccc3)C2)C1c1cccnc1 (stereo unspecified)	0%	0%	-7%	4%
O=C(O)C1CCN(C(=O)Cn2ccc3c(Cl)cccc32)CC1	x	x	-26%	x
Clc1ccc(CNC[C@H]2Cn3c(-c4cccc(Cl)c4)cnc3CO2)cc1	x	x	-43%[176 µM]	x
O=C1CC(c2ccccc2)CC(=O)C1CS(=O)(=O)c1ccccc1 (stereo unspecified)	-25%	0%	-28%	32µM*
COc1ccc(S(=O)(=O)N2CCCC2C(=O)Nc2nnc(-c3cccnc3)s2)cc1 (stereo unspecified)	27µM*	-14%	40µM*	u
CN1C(=O)C(c2ccccc2)CC12CCN(Cc1ccc(F)c(F)c1)CC2 (stereo unspecified)	x	x	-1%	x
Nc1nc2c(s1)C(c1cccc(F)c1F)CC(=O)N2 (stereo unspecified)	x	x	16µM*	x
COc1cccc(CCC(=O)N2CCC3(CC2)NC(=O)N(c2ccccc2)N3)c1	x	x	2.5µM*	x
COc1cccc(C2CC(=O)Nc3nc(N)sc32)c1OCc1ccc(F)cc1 (stereo unspecified)	x	x	2µM*	x
CCCCn1c(-c2ccc(OCC#N)c(OC)c2)nc2c1c(=O)[nH]c(=O)n2CC(C)C	x	x	-4%	x
CCCc1nc(SCC(=O)c2ccc(F)cc2)c2ccccc2n1	u	-14%	35µM*	89µM*
O=C(O)CN1C(=O)/C(=C\c2cccc(OC(=O)c3ccco3)c2)SC1=S	-21%	-8%	-22%	-21%
CCN1CCN(C(=S)c2ccc(Cl)c(Cl)c2)CC1	11µM*	2%	-28%	u
S=C(NNC(=S)Nc1ccc(Cl)cc1)NNc1ccccc1	7.5µM*	x	45µM*	x
CCN(CC)S(=O)(=O)c1ccc(N2CCCCC2)c(NC(=O)/C(C#N)=C/c2ccc(OC)cc2)c1	3%	-9%	-13%	-18%
O=C1/C(=C/c2ccccc2)COc2ccccc21	x	x	13%	x
Cc1cccc(N2CCN([C@H]3CS(=O)(=O)C[C@@H]3S(=O)(=O)c3ccc(Cl)cc3)CC2)c1C	x	x	1%	x
CN(C)C(=O)c1ccc(-c2cc3c(Nc4cccc(Oc5ccccc5)c4)nccc3n2C)cc1	x	x	-1%	x
FC(F)(F)c1ccc2c(c1)NCC1CCCN21 (stereo unspecified)	-4%	u	5%	-1%
Cc1cc(C)c(NC(=O)Cn2cnc3c2c(=O)n(C)c(=O)n3C)c(Cl)c1	x	x	-16%	x
CN1CCN(C2=C(Cl)C(=O)C(c3cnc(N4CCCCC4)s3)=C(Cl)C2=O)CC1	3.8µM*	-26%	x	50µM*
O=C1NC2=C(CCc3ccccc32)C(c2ccccc2)N1 (stereo unspecified)	-23%	-1%	u	-14%
O=C1NN=C(c2ccc(Br)cc2)CC1c1ccc(Cl)cc1 (stereo unspecified)	-6%	-3%	40µM*	-5%
Cc1ccc(-n2c(CNc3ccc(C)c(Cl)c3)n[nH]c2=S)cc1	-24%	16%	45µM*	-9%
SMILES	PLK1 PBD inh	GCN5L2 inh	ALOX12 inh	VDR inhibitor
COc1ccccc1N1CCN([C@@H]2[C@H](O)[C@H](CO)O[C@@H]2CN(Cc2ccc(F)cc2)Cc2ccc(F)cc2)CC1	x	x	28µM*	x
Cc1cc(C)nc(Nc2n[nH]c(COc3ccccc3)n2)n1	3.4µM*	-1%	12%	u
COc1cc(NS(=O)(=O)c2ccc(NC(=S)NC(=O)c3cccs3)cc2)nc(OC)n1	-17%	28%	32µM*	-21%
CC(Sc1nc(CN2CCOCC2)nc2ccccc12)C(=O)Nc1ccccc1F (stereo unspecified)	x	x	-29%	x
COc1ccc2c(c1)OC/C(=C/c1ccc(O)c(O)c1)C2=O	x	11%	x	u
CC(C)NC(=O)CN1C(=O)NC(c2ccc(Cl)cc2)C2=C1COC2=O (stereo unspecified)	x	x	62%	x
N#Cc1ccc(O[C@@H]2CCOC[C@H]2NC(=O)C2(N3CCCC3)CCCC2)cc1	x	x	45%	x
Cc1ccc2cc(C(=O)NCC3CCS(=O)(=O)C3)[nH]c2c1 (stereo unspecified)	x	x	12%	x
